High-throughput results as filed in PubChem BioAssay.
Hits are enriched below; roughly 2.9% of the tested compounds scored in any of these assays.
MEKK2mut PB1 HTS: signal of MEK5 binding to mutant human MEKK2 PB1 domain. percent response, % at 10 µM. 290,000 tested, 0.35% active. AID 1530. bead flow cytometry, Alexa488-MEK5 binding to MEKK2 mutant; in the data active means percent response above about 24%, passing the limit was not always enough
MEKK2 WT-MEK5: raises or lowers MEK5 binding to wildtype human MEKK2 PB1 domain; Q9Y2U5; bead flow cytometry, Alexa488-MEK5 binding to MEKK2 WT; actives lie on both sides; binding response (% of control), % at 10 µM; 290,000 tested, 1.1% active; AID 1531; in the data active means binding response below about 67% or above about 130%
MEKK3 PB1 HTS: modulators (inhibitors or enhancers) of MEK5 binding to human MEKK3 PB1 domain | bead-based flow cytometry, Alexa488-MEK5 binding to MEKK3; actives lie on both sides; 0 = blocked by unlabeled MEK5, 100 = vehicle | binding response (% of control), % at 10 µM | 290,000 tested, 1.4% active;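 active means binding response more than 3 SD above or below the average of its plate-row segment, actives on both sides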;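 further: Alexa488 bead fluorescence after subtracting the streptavidin-only scavenger bead signal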
GRK2 aptamer HTS: inhibitors of human GRK2 displacing RNA aptamer. P25098. bead flow cytometry, FAM-aptamer displacement from GRK2. inhibition of aptamer binding, % at 10 µM. 330,000 tested, 0.59% active;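 active means inhibition of aptamer binding above 40%, roughly 3 SD of noise, on plates passing a quality check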;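 further: median bead fluorescence of bound FAM aptamer so fluorescent compounds give negative values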
Target sequence (P25098 whole entry, looked up): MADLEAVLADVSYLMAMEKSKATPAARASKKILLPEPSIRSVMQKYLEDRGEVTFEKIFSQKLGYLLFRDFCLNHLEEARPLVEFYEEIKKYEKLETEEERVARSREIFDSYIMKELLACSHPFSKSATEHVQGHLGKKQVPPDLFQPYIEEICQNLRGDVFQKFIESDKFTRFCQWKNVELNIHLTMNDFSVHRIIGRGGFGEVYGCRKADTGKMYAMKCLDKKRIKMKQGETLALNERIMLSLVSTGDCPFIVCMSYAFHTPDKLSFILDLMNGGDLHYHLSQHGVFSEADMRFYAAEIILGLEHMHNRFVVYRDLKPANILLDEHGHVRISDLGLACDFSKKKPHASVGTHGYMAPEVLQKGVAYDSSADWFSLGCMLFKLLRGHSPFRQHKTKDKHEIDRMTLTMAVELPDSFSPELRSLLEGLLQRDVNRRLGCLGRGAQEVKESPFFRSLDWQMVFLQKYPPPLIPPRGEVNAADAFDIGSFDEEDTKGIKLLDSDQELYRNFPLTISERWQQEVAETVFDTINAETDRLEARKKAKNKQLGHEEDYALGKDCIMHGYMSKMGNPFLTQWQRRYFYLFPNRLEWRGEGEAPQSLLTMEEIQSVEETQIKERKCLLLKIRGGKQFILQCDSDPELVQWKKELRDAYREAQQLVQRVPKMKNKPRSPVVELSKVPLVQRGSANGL
Beta2AR agonist: agonists of human beta-2 adrenergic receptor inducing internalization. Am2.2-beta2AR cells, FAP receptor internalization, flow cytometry. response, % (no concentration beside the values). 340,000 tested, 0.43% active;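 active means response above a set limit, near 3 SD of response in nonfluorescent compounds, cut at about 42% in these data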
MEKK2wt confirm: raises or lowers MEK5 binding to wildtype human MEKK2, retest; shares compounds with MEKK3 PB1 HTS; bead flow cytometry, Alexa488-MEK5 binding to MEKK2 WT; actives lie on both sides; binding response (% of control), % at 10 µM; 5,900 tested, 2.4% active; in the data active means binding response below about 16% or above about 210%; inactive means in between
MEKK2mut confirm: signal of MEK5 binding to mutant human MEKK2, retest; percent response, % at 10 µM; 5,900 tested, 2% active; shares compounds with MEKK3 PB1 HTS; bead flow cytometry, Alexa488-MEK5 binding to MEKK2 mutant; in the data active means percent response mostly above about 71%, no sharp cut-off; inactive means mostly below about 38%;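 further: higher means compound restores mutant binding toward wildtype level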
MEKK3 confirm: MEKK3-MEK5 PB1 inhibition, single concentration confirmation; shares compounds with MEKK3 PB1 HTS; binding response (% of control), % at 10 µM; bead flow cytometry, Alexa488-MEK5 binding to MEKK3; hits give low values; 5,900 tested, 1.8% active;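 active means binding response below 72% of control, or above a set upper limit, though filed actives all read lower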;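 further: 100% = DMSO only wells and 0% = binding blocked by excess unlabeled MEK5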
* marks the source's active call; other numbers are inactive results; nt = not tested or not shown; ! = a repeat was not active; [ ] = dose if it differs, or a comment.

SMILES | MEKK2mut PB1 HTS | MEKK2 WT-MEK5 | MEKK3 PB1 HTS | GRK2 aptamer HTS | Beta2AR agonist | MEKK2wt confirm | MEKK2mut confirm | MEKK3 confirm
CCCCN(C(=O)c1ccc(NC2CC2)c([N+](=O)[O-])c1)c1c(N)n(CC(C)C)c(=O)[nH]c1=O | nt | nt | nt | 0 | -14 | nt | nt | nt
CCC(C)(C)NC(=O)C(c1ccccn1)N(C(=O)c1csnn1)C1CCCCC1 (configuration not stated) | -9 | 93 | 95 | 0 | 4 | nt | nt | nt
COc1ccc(-c2cn3c(C)c(C(=O)N4CCN(c5ccccc5F)CC4)sc3n2)cc1 | 2 | 98 | 104 | 2 | 18 | nt | nt | nt
C#CCOCCOCCOCCNc1nc(N2CCN(C(=O)[C@H]([C@@H](C)CC)n3cc([C@@H](N)CC(C)C)nn3)CC2)nc(N2CCN(C(=O)[C@H](Cc3cc4ccccc4[nH]3)n3cc([C@@H](N)CC(C)C)nn3)CC2)n1 | 52* | 151* | 108 | nt | nt | 252* | 169* | 116
CSc1ccc(-c2cc(=O)c3ccccc3o2)cc1 | -4 | 90 | 89 | 1 | 4 | nt | nt | nt
O=C(COC(=O)CCNS(=O)(=O)c1ccc2c(c1)OCCO2)NC1CCCc2ccccc21 (configuration not stated) | 4 | 115 | 124* | 1 | 4 | 100 | -2 | 100
Cc1nc2c(-c3ccc(F)cc3)c(C)nn2c(C)c1CCC(=O)Nc1ccccc1F | -13 | 48 | 45*[inhibitor] | 0 | -4 | 94 | -7 | 99
Cc1ccc(NC(=O)CC2OC(=O)c3ccccc32)cc1S(=O)(=O)N1CCCCCC1 (configuration not stated) | nt | nt | nt | 0 | 1 | nt | nt | nt
Fc1cccc(CN2CCN(c3nc4nonc4nc3NC3CC3)CC2)c1 | -20 | 76 | 81 | 0 | 2 | nt | nt | nt
CCCCCCOc1ccc(NC(=O)CC2C(=O)N(CC)C(=S)N2Cc2ccco2)cc1 (configuration not stated) | 3 | 141* | 110 | 0 | -7 | 111 | 3 | 107
COc1ccc(C2N(c3ccccc3)C(=S)N3CCCN23)cc1 (configuration not stated) | 1 | 106 | 139* | 3 | 4 | 96 | 0 | 101
O=C(O)CSc1nnc(COc2cccc3ccccc23)o1 | 1 | 101 | 103 | 3 | 0 | nt | nt | nt
c1ccc2[nH]c(-c3ccncc3)nc2c1 | -13 | 46*![inhibitor] | 42*![inhibitor] | 2 | 2 | 106 | 12 | 108
Cc1ccc(CCC(=O)NCc2ccccc2)o1 | 14 | 105 | 102 | 0 | -2 | nt | nt | nt
O=C(NNC(=O)c1cc(-c2ccc(Cl)cc2)nc2ccccc12)c1csc(N2CCOCC2)n1 | nt | nt | nt | 4 | 4 | nt | nt | nt
O=c1ccc2ccc(OCCOc3cccc(Cl)c3)cc2o1 | 3 | 105 | 101 | 0 | -5 | nt | nt | nt
O=C(COC(=O)c1n[nH]c(=O)c2ccccc12)Nc1ccccc1F | nt | nt | nt | 0 | -7 | nt | nt | nt
O=C(Nc1sc2c(c1C(=O)NCC(O)CO)CCCC2)c1ccccc1 (configuration not stated) | nt | nt | nt | nt | 4 | nt | nt | nt
O=C(O)c1cccc(N/N=C/C2=C(Cl)c3cc(Cl)ccc3SC2)c1 | -79 | 10*[inhibitor] | 28*[inhibitor] | nt | 9 | 104 | 1 | 107
CC(CCc1ccccc1)NCc1cccc2ccccc12 (configuration not stated) | 8 | 135* | 113 | 0 | -1 | 119 | 12 | 104
O=C(NCc1ccco1)C1CCN(c2ccc(S(=O)(=O)N3CCOCC3)cc2[N+](=O)[O-])CC1 | -10 | 79 | 71*[inhibitor] | 2 | 2 | 100 | -1 | 102
Cc1cc(S(=O)(=O)N2CCCC2)ccc1OCC(=O)NCc1ccccc1 | -3 | 96 | 96 | 0 | 2 | nt | nt | nt
CCn1c(COc2ccc(=O)n(-c3ccccc3)n2)n[nH]c1=S | 4 | 117 | 129* | 0 | -2 | 89 | -8 | 94
Cc1ccccc1N(CC(=O)NCc1ccc2c(c1)OCO2)C(=O)CCC(=O)Nc1ccccn1 | -11 | 86 | 76*[inhibitor] | 1 | -1 | 100 | -6 | 101
CN(Cc1ccccc1)S(=O)(=O)c1ccc2c(c1)n(C)c(=O)n2C | -41 | 1.0*[inhibitor] | 2.0*[inhibitor] | 0 | 1 | 101 | 5 | 103
SMILES | MEKK2mut PB1 HTS | MEKK2 WT-MEK5 | MEKK3 PB1 HTS | GRK2 aptamer HTS | Beta2AR agonist | MEKK2wt confirm | MEKK2mut confirm | MEKK3 confirm
CN1C(=O)N(C)C2(c3ccccc3)N(C)C(=O)NC12c1ccccc1 (configuration not stated) | -17 | 50 | 35*[inhibitor] | 13 | 2 | 101 | 6 | 101
O=S(=O)(c1ccc(Br)c2ccccc12)N1CCCC1 | 0 | 105 | 103 | 3 | 6 | nt | nt | nt
Cn1nccc1C(=O)N1CCOCC1 | 9 | 111 | 104 | 1 | 4 | nt | nt | nt
O=C(/C=C\c1ccccc1OC(=O)c1ccccc1F)c1cc2ccccc2o1 | 0 | 103 | 135* | 3 | 24 | 105 | 0 | 109
COc1ccc(C2=NCCn3nc4cc(OC)ccc4c32)cc1 | nt | nt | nt | 4 | -8 | nt | nt | nt
c1ccc2c(c1)cnc1ccccc12 | -13 | 33*[inhibitor] | 37*[inhibitor] | 1 | -3 | 104 | 3 | 107
COc1ccc(CNC(=O)CSCc2ccccc2Cl)cc1 | 1 | 105 | 128* | 0 | 28 | 103 | 0 | 103
Cc1c(C(=O)Nc2ccc(Cl)cc2)c2ccccn2c1C(=O)c1ccccc1 | 5 | 116 | 126* | 4 | -2 | 83 | -4 | 87
CCN1CCN(Cc2ccc(NC(=O)c3ccc(C)c(NC(=O)c4ccc5n[nH]nc5c4)c3)cc2C(F)(F)F)CC1 | 11 | 88 | 115 | 5 | -9 | nt | nt | nt
COc1ccc(/C=C/CN2CCCC(CO)(Cc3cccc(Cl)c3)C2)cc1 (configuration not stated) | 6 | 159* | 110 | 0 | 2 | 113 | 15 | 102
CCOc1cccc2sc(=NC(=O)CCS(=O)(=O)c3ccc(F)cc3)n(C)c12 | nt | nt | nt | 0 | 6 | nt | nt | nt
COc1nc(NCCC2=CCCCC2)nc(OC)n1 | 4 | 107 | 124* | 1 | -2 | 107 | 4 | 106
Clc1ccccc1-c1csc(Nc2cccnc2)n1 | -40 | 59 | 47*[inhibitor] | 1 | -13 | 103 | 5 | 103
CS(=O)(=O)Nc1cccc(C2=NN(C(=O)c3ccccc3Cl)C(c3ccccc3O)C2)c1 (configuration not stated) | 3 | 101 | 105 | 1 | -3 | nt | nt | nt
Nn1c(SCc2cn3cc(Cl)ccc3n2)nnc1-c1ccncc1 | -1 | 96 | 95 | 2 | -10 | nt | nt | nt
O=C(CCc1ccccc1)NCCSc1ccccc1 | -1 | 103 | 104 | 0 | -1 | nt | nt | nt
CC(/C=N/Nc1ncc(C)c(=O)[nH]1)=C\c1ccccc1 | 5 | 123 | 140* | 4 | 7 | 98 | -3 | 102
